# Shown are actives, neighbours in structure and some others; about 5.4% of the full set was active somewhere.
# Calb FLC = affects C. albicans growth with fluconazole. C. albicans CaCi-2 (fluconazole-resistant clinical isolate) + fluconazole, Alamar Blue growth, 48 h. growth inhibition, % (concentration not given with the values). actives 0.57% (n = 300,000). AID 1979;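 active means growth inhibition above about 58% in most replicates, limit read from the data, passing the limit was not always enough; inconclusive means exactly half the replicates above a set limit; inactive means most replicates below a set limit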;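 further: all wells also contain fluconazole at 8 µg/ml as a sub-toxic cotreatment; 0% = median of DMSO wells and 100% = median of geldanamycin control wells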
# Mdm2 MdmX PPI = disrupts the human Mdm2-MdmX interaction | SaOS-2 split-luciferase Mdm2/MdmX complementation, luminescence | inhibition, % at 8 µM | actives 3% (n = 330,000) | O15151+Q00987 | AID 485346;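 active means inhibition of at least 50% at 8 µM in the primary screen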
# Target sequence (O15151 whole entry, looked up): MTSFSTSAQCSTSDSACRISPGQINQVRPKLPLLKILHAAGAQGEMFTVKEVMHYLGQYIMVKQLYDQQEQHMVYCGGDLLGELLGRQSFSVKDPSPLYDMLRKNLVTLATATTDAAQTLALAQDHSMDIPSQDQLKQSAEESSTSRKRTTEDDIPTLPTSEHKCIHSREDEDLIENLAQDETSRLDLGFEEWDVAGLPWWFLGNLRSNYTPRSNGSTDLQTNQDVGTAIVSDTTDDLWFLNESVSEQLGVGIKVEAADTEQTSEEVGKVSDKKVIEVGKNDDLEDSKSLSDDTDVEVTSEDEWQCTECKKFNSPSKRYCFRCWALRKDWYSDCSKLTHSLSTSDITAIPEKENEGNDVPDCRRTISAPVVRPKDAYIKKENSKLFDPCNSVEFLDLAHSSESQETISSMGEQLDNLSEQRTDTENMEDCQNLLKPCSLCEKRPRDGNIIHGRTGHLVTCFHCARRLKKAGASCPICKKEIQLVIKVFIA
# Target sequence (Q00987 whole entry, looked up): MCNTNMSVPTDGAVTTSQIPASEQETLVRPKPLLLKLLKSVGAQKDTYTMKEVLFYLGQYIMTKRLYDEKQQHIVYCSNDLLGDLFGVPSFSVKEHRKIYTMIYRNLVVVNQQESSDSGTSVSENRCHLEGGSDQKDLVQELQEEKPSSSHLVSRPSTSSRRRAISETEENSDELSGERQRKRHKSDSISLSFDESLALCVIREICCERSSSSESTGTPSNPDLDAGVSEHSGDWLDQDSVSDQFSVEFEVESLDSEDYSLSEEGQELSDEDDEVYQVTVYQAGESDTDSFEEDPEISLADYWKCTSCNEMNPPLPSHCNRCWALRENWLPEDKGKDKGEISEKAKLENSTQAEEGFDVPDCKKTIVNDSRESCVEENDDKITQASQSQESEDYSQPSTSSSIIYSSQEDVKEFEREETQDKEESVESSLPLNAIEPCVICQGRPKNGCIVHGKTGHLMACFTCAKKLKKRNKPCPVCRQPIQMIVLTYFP
# MPTP block = inhibitors of mitochondrial permeability transition pore; isolated mouse mitochondria, Ca2+ swelling absorbance, 30 min; AID 602449; actives 1.4% (n = 360,000); inhibition, % at 10 µM;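 active means inhibition of 50% or more, scaled per plate between neutral and stimulator controls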;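 further: 0% = DMSO wells given calcium and 100% = 1 mM EGTA wells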
# Beta cell apopt = beta cell apoptosis inhibition. AID 435005. INS-1E cytokine-induced death, ATP luminescence, 48 h; percent of positive-control rescue, neutral wells zero. protection from apoptosis, % (test concentration not listed). actives 0.8% (n = 300,000);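 active means Every replicate reaches about 75%, or at least half do and their mean reaches it too, limit read from the data; inconclusive means At least half of replicates reach the limit but their mean does not; inactive means Under half of replicates reach the limit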;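 further: 0% = cytokine-treated negative control wells and 100% = positive control rescue; higher means more ATP so stronger rescue from cytokine killing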
# CSC inhib = blocks cancer stem cells; cancer stem cell-like cells viability, luminescence; inhibition, % at 7.5 µM; actives 1.1% (n = 300,000); in the data active means inhibition above about 75%; inconclusive means no clear call, values can overlap the other calls; tested in HMLE shEcad cells
# SKKanGAS inh = SKKanGAS growth inhibition; S. pyogenes SKKanGAS, kanamycin growth, BacTiter-Glo, 6 h; inhibition, % at 7.5 µM; actives 1.3% (n = 300,000); AID 1662;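 active means mean replicate score, as percent of positive control median, at least 50; inconclusive means mean below 50 but one replicate at or above 50; inactive means mean and every replicate below 50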;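 further: strain carries kanamycin resistance gene driven by streptokinase promoter and grows in 40 µg/ml kanamycin; loss of luminescence reflects streptokinase promoter inhibition or plain growth inhibition; 0% = median of DMSO wells and 100% = positive control at its reference dose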
# Mdm2 MdmX conf = confirmation of human Mdm2/MdmX interaction inhibitors; shares compounds with Mdm2 MdmX PPI; Mdm2-MdmX binding, luminescent assay; inhibition, % at 8 µM; actives 55% (n = 10,000); AID 489028; in the data active means inhibition above about 40%
# FLuc counter = inhibits full-length luciferase, flagging false Mdm2/MdmX hits; inhibition, % at 8 µM; shares compounds with Mdm2 MdmX PPI; actives 77% (n = 6,200); AID 504607; SaOS-2 full-length luciferase counterscreen, luminescence;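 active means mean inhibition at 8 µM reaching about 37%, which flags the compound as non-specific, limit read from the data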;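 further: p53-null SaOS-2 cells with luciferase driven by a doxycycline-inducible promoter; compound on cells about two nights before reading with doxycycline added after day one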
# Rh123 counter = membrane potential counter-screen of mitochondrial pore inhibitors; isolated mitochondria, Rhodamine 123 fluorescence; inhibition, % at 10 µM; shares compounds with MPTP block; actives 78% (n = 5,000); in the data active means inhibition above about 22%;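 further: 0% = DMSO vehicle and 100% = positive control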
# MPTP abs DR = dose response confirmation of mitochondrial permeability transition pore inhibitors; shares compounds with MPTP block; isolated mitochondria swelling, absorbance; IC50, µM; actives 58% (n = 780); in the data active means IC50 below about 20 µM
# MPTP counter DR = MPTP inhibitor counter-screen activity, dose response | shares compounds with MPTP block | isolated mitochondria counterscreen, fluorescence read-out | IC50, µM | actives 49% (n = 780) | AID 651564; in the data active means IC50 below about 80 µM
# Starred values were filed as active, the others as inactive; u = inconclusive; x = not tested or not shown; ! = not confirmed by another sample.
SMILES,Calb FLC,Mdm2 MdmX PPI,MPTP block,Beta cell apopt,CSC inhib,SKKanGAS inh,Mdm2 MdmX conf,FLuc counter,Rh123 counter,others
CC(c1n[nH]c(=S)n1-c1ccc(Cl)cc1)N(C)C (configuration not stated),3,-4,1,6,-9,-5,x,x,x,
COc1cc(CNCCCN2CCOCC2)cc(Br)c1OCc1ccc(Cl)cc1,1,69*,74*,19,-9,-6,45*,59*,-9,
COC(=O)c1nn(-c2ccc(OC)cc2)c(=O)cc1O,-1,-5,0,-5,14,4,x,x,x,
O=C(Nc1ccc2ccccc2c1)C(c1ccccc1)C1CCCC1 (configuration not stated),-25,57*,79*,29,42,2,59*,78*,62*,
CCOc1ccccc1NC(=O)C1Cc2ccccc2CN1S(C)(=O)=O (configuration not stated),-6,12,0,x,-18,-5,x,x,x,
CCC(C)N1C(=O)CCC1C(=O)NCc1ccc2c(c1)OCO2 (configuration not stated),-5,7,-2,-1,4,-2,x,x,x,
CC(NC(=O)COc1ccccc1F)C1CC2CCC1C2 (configuration not stated),8,12,1,-5,-10,9,x,x,x,
Cc1nc(Nc2ccc(Cl)c(Cl)c2)sc1C(=O)Nc1ccccc1,9,52*,82*,86*,88*,91*,6,x,64*,
CN(C)C1=NC[C@H](Cc2ccccc2)N1CCC1CCCC1,x,29,1,10,3,x,x,x,x,
Cn1c(=O)c2c([nH]c(OCc3ccc(Cl)cc3Cl)[n+]2Cc2ccc(F)cc2)n(C)c1=O,11,57*,50*,6,2,9,13,x,7,MPTP abs DR=>100;MPTP counter DR=>80
Clc1ccc(Nc2ncnc3ccc(Br)cc23)cc1,-30,77*,87*,20,u,12,61*,37*,87*,
O=[N+]([O-])c1ccc(O)c(/C=N\N=C2c3ccccc3-c3ccccc32)c1,-5,93*,104*,8,18,9,91*,46*,93*,
Clc1cccc(Nc2nc(-c3ccncc3)nc3ccccc23)c1,23,93*,69*,21,56,-3,45*,18,83*,
CCOc1ccc(N(CC)C(=O)CCS(=O)(=O)c2cccc3nonc23)cc1,14,10,-4,-2,-1,-1,x,x,x,
Cc1cc(N2CCC(C)CC2)nc(NCc2ccccc2)n1,34,80*,91*,101*,37,-10,51*,40*,111*,
Cc1ccc(F)c(CNC(=O)C2CCC(=O)N(CCN3CCOCC3)C2)c1F (configuration not stated),-1,10,0,-7,0,-3,x,x,x,
COc1cccc(NC(=O)CN2C(=O)NC(c3ccccc3)(c3ccccc3)C2=O)c1,7,-16,3,6,-10,1,x,x,x,
Cc1cc(Nc2ccc(Cl)cc2)nc(NCc2ccccc2)n1,u,63*,53*,16,39,12,42*,75*,31*,
CC1=C(C(=O)N2CCOCC2)CC(CC(=O)NCc2cccs2)C(=O)N1Cc1ccc(C(C)(C)C)cc1 (configuration not stated),x,x,-1,x,x,x,x,x,x,
CN1CCN(C2=Cc3ccc(Cl)cc3Sc3ccc(F)cc32)CC1,29,60*,95*,9,121*,60*,29,x,-9,
O=C(NCc1ccccc1)c1nc(-c2c(F)cccc2F)oc1-c1ccccc1,x,x,2,x,x,x,x,x,x,
Fc1ccccc1NC(=S)NNc1ncc(C(F)(F)F)cc1Cl,0,41,5,66,x,-6,x,x,x,
CCO/N=C/C(=O)Nc1ccc(F)cc1F,u,-10,0,1,-8,-3,x,x,x,
Cc1ccc(Cn2c(-c3nonc3N)nc3ccccc32)cc1,-1,36,2,10,-7,-18,x,x,x,
O=C(N/N=C/c1cc(Br)cc(Br)c1O)c1cccc(S(=O)(=O)N2CCOCC2)c1,17,59*,69*,-11,20,107*,60*,30,-5,
SMILES,Calb FLC,Mdm2 MdmX PPI,MPTP block,Beta cell apopt,CSC inhib,SKKanGAS inh,Mdm2 MdmX conf,FLuc counter,Rh123 counter,others
Cc1cc(SCC(=O)N/N=C/c2ccc(O)cc2O)c(C)cc1Br,101*,61*,91*,55,96*,79*,66*,67*,56*,
CCN1CCN(Cc2ccc(NC(=O)c3ccc(C)c(NC(=O)C4=NN(c5ccccc5)C(=O)C4)c3)cc2C(F)(F)F)CC1,0,18,-1,-5,-16,1,x,x,x,
N=c1n(CCO)c2ccccc2n1CCOc1ccc(Cl)cc1Cl,13,97*,87*,10,12,-3,42*,25,-4,MPTP abs DR=4*;MPTP counter DR=29*
O=C(CCSc1nc2ccccc2s1)N/N=C/c1c(O)ccc2ccccc12,-16,82*,77*,85*,80*,5,82*,32,63*,
Cc1cc(N2CCN(C)CC2)ccc1NC(=O)c1ccc(-c2ccc(Cl)cc2)o1,17,52*,54*,53,u,-6,45*,74*,-18,
Cc1ccc(NC(=O)c2ccccc2NS(=O)(=O)c2ccc(Cl)s2)cc1,78*,90*,68*,77*,51,45,81*,29,76*,
FC(F)Oc1ccc(NC(=S)NC2CCCCCCC2)cc1,-1,-18,34,7,x,23,x,x,x,
Cn1c(=O)c2c(nc(NCc3ccco3)n2C/C=C/c2ccccc2)n(C)c1=O,9,51*,89*,52,16,-2,22,x,106*,
Cc1ccc(NC(=O)c2ccc(Nc3c([N+](=O)[O-])cc([N+](=O)[O-])cc3[N+](=O)[O-])cc2)cc1,9,79*,96*,67,41,23,8,x,74*,
CCNc1nc(OC)nc(Oc2ccc(C(=O)OC)cc2)n1,12,-3,-2,7,-20,-5,x,x,x,
